# Screening data as filed in PubChem.
# NR3A LBD binder: NR3A (human) ligand-binding domain modulation. NR3A LBD differential scanning fluorimetry, Tm shift; 0% = protein alone, 100% = glycine-bound protein. Tm shift relative to glycine control, % at 25 µM. 2.5% of 340,000 active. AID 1259313;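 active = melting temperature shift of at least 10% of the positive control shift, at one fixed dose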
# CRFBP-R2 block: antagonists of CRF-binding protein/CRF-R2 receptor complex. HEK293 CRF-R2/CRF-BP, CRF-induced calcium fluorescence. inhibition, % at 11.8 µM. 0.59% of 350,000 active. AID 588475;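 active = inhibition of the ligand-induced calcium signal above about 50% at the single tested concentration, limit read from the data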
# MPTP inh: blocks calcium-induced mitochondrial swelling | inhibition, % at 10 µM | 1.4% of 360,000 active | isolated mouse mitochondria, Ca2+ swelling absorbance, 30 min;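 active = inhibition of 50% or more, scaled per plate between neutral and stimulator controls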;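 note: 0% = DMSO wells given calcium and 100% = 1 mM EGTA wells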
# TMEM16A inh: blocks the mouse calcium-activated chloride channel TMEM16A | normalized B-score (activity score, 25-100; higher = stronger inhibition) at 10 µM | Q8BHY3 | AID 588511 | 1.2% of 310,000 active | HEK293 TMEM16A/YFP iodide influx fluorescence, ionomycin;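 active = ratio plate-corrected score three or more library SD toward inhibition, starting fluorescence score within five deviations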;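 note: score derived from kinetic fluorescence span divided by baseline fluorescence per well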
# Target sequence (Q8BHY3 whole entry, looked up): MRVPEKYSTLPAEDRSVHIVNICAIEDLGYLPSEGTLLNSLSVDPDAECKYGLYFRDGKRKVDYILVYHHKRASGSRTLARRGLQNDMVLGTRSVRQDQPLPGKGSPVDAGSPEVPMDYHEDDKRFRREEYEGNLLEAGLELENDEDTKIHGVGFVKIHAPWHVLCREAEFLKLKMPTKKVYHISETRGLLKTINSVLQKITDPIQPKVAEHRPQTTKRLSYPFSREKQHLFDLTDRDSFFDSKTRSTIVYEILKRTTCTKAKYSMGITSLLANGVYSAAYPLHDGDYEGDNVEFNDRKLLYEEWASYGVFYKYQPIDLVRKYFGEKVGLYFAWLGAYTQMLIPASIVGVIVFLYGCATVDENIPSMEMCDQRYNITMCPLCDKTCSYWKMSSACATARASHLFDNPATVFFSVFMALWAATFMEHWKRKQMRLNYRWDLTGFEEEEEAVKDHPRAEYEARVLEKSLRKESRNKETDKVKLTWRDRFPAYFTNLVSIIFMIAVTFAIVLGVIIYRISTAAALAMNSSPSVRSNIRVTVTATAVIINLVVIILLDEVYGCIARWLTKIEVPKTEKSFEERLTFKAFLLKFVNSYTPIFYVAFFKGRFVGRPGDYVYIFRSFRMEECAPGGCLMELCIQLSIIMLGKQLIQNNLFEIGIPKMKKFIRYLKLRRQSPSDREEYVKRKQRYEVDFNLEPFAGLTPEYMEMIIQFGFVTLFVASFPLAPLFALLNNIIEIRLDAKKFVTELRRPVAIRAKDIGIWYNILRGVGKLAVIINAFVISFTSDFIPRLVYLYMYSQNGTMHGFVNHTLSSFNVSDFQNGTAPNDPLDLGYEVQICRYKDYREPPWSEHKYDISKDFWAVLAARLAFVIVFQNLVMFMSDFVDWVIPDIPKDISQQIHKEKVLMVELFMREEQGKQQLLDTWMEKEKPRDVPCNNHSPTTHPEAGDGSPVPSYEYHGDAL
# CRFBP-R2 agonist: agonists of human CRF-binding protein/CRF-R2 receptor complex; HEK293 CRF-R2/CRF-BP, calcium dye fluorescence (FLIPR); percent of saturating CRF peptide response; activation, % at 13.2 µM; 0.46% of 350,000 active; AID 588473;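 active = activation of at least 50%, plus an integration ratio under a set limit after plate pattern correction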;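 note: plate controls were neutral control wells without compound for no effect and CRF at EC100 for full effect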
# ANO1 activ: mouse TMEM16A channel activation, primary screen | B-score at 10 µM | HEK293 TMEM16A/YFP-H148Q/I152L, iodide quench fluorescence; stronger effect = lower value | 0.3% of 340,000 active | Q8BHY3;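 active = fluorescence-ratio B-score plate-corrected deviation score at least 3 library SD below zero, with starting fluorescence score within 5 deviations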;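 note: channel opened by trigger with iodide after compound preincubation; score built on the fluorescence ratio of max minus min over baseline; more negative score means more quench and so TMEM16A activation or potentiation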
# * = called active by the depositor; i = inactive; . = not tested or not shown. Only some compounds are listed: those with a hit (about 5.1% of all), similar ones and a draw of the others.
SMILES,NR3A LBD binder,CRFBP-R2 block,MPTP inh,TMEM16A inh,CRFBP-R2 agonist,ANO1 activ
CC(=O)c1cccc(NC(=O)C(OC(=O)c2ccccc2NS(=O)(=O)c2cccs2)c2ccccc2)c1 (stereo not drawn),29.8*,-1.3,43.2,i,0.4,i
CCOc1cc(/C=C2/C(=O)ON=C2C)ccc1OCc1ccc(F)cc1,1.6,-52.9,-0.7,i,41.2,i
O=C(CN(c1cccc(Cl)c1)S(=O)(=O)c1ccc(Cl)cc1)NCc1ccccn1,-0.9,-24.0,-2.3,i,1.5,i
O=C(Nc1ccc(Cl)cc1)c1nc[nH]c1C(=O)NCCN(CCNC(=O)c1[nH]cnc1C(=O)Nc1ccc(Cl)cc1)CCNC(=O)c1[nH]cnc1C(=O)Nc1ccc(Cl)cc1,18.5*,-4.7,1.9,.,3.1,i
CSc1ncccc1C(=O)OCC(=O)c1ccccc1Br,1.2,40.5,0.2,i,-1.9,-23.5*
Cc1nc(C#N)c(N/N=C/c2cccc(Cl)c2)o1,-10.9,-0.3,1.8,i,-0.4,i
Cc1ccc2nc(-c3ccc(NC(=O)CSc4ccccc4)cc3)[nH]c2c1,29.1*,6.1,1.8,i,0.7,i
CCC(/C=N/NC(=O)C(N)=O)CC,-1.3,-3.9,-1.0,i,-2.1,-5.35*
COc1ccc(-c2ccc(/C=N/NC(=O)Cc3nnc(N)s3)o2)cc1Cl,-2.2,54.6*,2.3,i,-4.7,i
O=C(NNC(=O)c1ccccn1)c1cccc([N+](=O)[O-])c1,2.1,-8.9,-0.7,i,4.2,i
COc1ccc(C2=Nn3c(nnc3-c3ccccc3Cl)SC2)cc1OCC1CC1,-22.7,19.8,0.0,.,-1.1,i
OC[C@@H](O)C(O)[C@@H](O)CO (stereo partly drawn),.,.,-0.3,.,.,.
CC(C)Cn1c(SC(C)C(=O)NCC2CCCO2)nc2ccc(Cl)cc2c1=O (stereo not drawn),-2.7,-3.6,-0.6,.,0.5,-25.1*
COc1cc(NC(=O)[C@H](C)NC(=O)N2CCn3c2nc2ccccc23)cc(OC)c1,-2.7,85.7*,-0.8,i,-0.5,i
Cc1cccc(N2C(=O)c3ccc(Br)cc3C2=O)n1,.,.,0.1,i,.,i
CC(C)CCNC(=O)NC(=O)COC(=O)c1cc(S(=O)(=O)N2CCOCC2)ccc1N1CCCCC1,-1.2,-6.7,-0.9,i,3.4,-12*
O=S(=O)(/N=C(/Nc1ccc(Cl)c(S(=O)(=O)Nc2ccccc2Cl)c1)c1ccc(F)cc1)c1ccccc1,13.8*,18.8,5.6,i,0.2,i
COC(=O)c1cc(C#N)c(NCc2ccccc2)nc1C,-0.4,53.8*,-0.3,i,6.4,i
O=C(COC(=O)c1ccc2c(c1)S(=O)(=O)N=C1CCCCCN12)NCc1cccs1,0.5,-1.7,1.9,i,-3.3,i
CCOC(=O)c1c(NC(=O)C2=COCCO2)sc2c1CCN(C(=O)OC)C2,0.8,6.5,-1.2,i,-1.4,i
CCC(=O)Nc1cc(Cl)ccc1N1CCN(C(=O)CC)CC1,-8.3,81.3*,0.3,i,-0.8,i
COC(=O)[C@]12CCCCC=C1N(Cc1cccc3ccccc13)C(=O)[C@H](CC(=O)N1CCN(C(=O)c3ccco3)CC1)C2,.,.,-0.1,.,.,.
CC(C)(C)CC(=O)Nc1ccc(-c2cn3cccnc3n2)cc1,-5.1,4.5,0.9,i,0.9,i
Cc1cccc(NC(=O)C2CC2c2ccccc2)c1C (stereo not drawn),0.1,-12.7,4.3,i,70.0*,i
Nc1nc(SCC(=O)Nc2ccc(C(F)(F)F)cc2)[nH]c(=O)c1NC(=O)c1ccc(F)c(F)c1,27.9*,-0.6,2.2,i,1.1,i
